# Measurements: the supplement of paper PMC11172423
# A number with no mark means an inactive call.
# Key:
# [1] = system: Falciformispora senegalensis CBS197.79; test: growth relative to untreated control; higher = less inhibition, active = 20 or less
# Procedure, shortened: (§1)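 In 96-well plates, suspended hyphal fragments of M. mycetomatis MM55 or F. senegalensis CBS197.79 were exposed to compound at 100 or 25 µM for 7 days at 37 °C. The suspension medium was colourless RPMI 1640 with L-glutamine and MOPS, adjusted to 68–72% transmission at 660 nm. Viability was measured with MTS (2 h, 490 nm) or resazurin (600 nm). Growth means metabolic activity compared with the untreated growth control after blank correction of both with medium plus dye.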
# [2] = system: Madurella mycetomatis MM55; test: as above
# Procedure, shortened: as §1
Compound,growth ([1]; 25 µM),growth ([1]; 100 µM),growth ([2]; 25 µM),growth ([2]; 100 µM)
OCCN1CCN(CCCN2c3ccccc3Sc3ccc(C(F)(F)F)cc32)CC1,1.11% (active),8.28% (active),,
O=C(NCCN1CCCC1)c1ccc(Nc2nccc(-c3ccc(Cl)cc3)n2)cc1,83.6%,7.34% (active),50.5%,5.82% (active)
CCCCC(=O)N(Cc1ccc(-c2ccccc2-c2nn[nH]n2)cc1)[C@H](C(=O)O)C(C)C,103%,107%,,
CCSc1ccc2c(c1)N(CCCN1CCN(C)CC1)c1ccccc1S2,7.2% (active),11.7% (active),,
CCCCN(CCCC)CC(O)c1cc(Cl)cc2c1-c1ccc(Cl)cc1/C2=C/c1ccc(Cl)cc1 (centres undefined),98.7%,96.3%,,
CC[C@@H]([C@H](C)O)n1ncn(-c2ccc(N3CCN(c4ccc(OC[C@@H]5CO[C@@](Cn6cncn6)(c6ccc(F)cc6F)C5)cc4)CC3)cc2)c1=O,25.2%,24.1%,,
O=C(NC1CCCc2c1[nH]c1ccc(Cl)cc21)c1ccccn1 (centres undefined),107%,103%,35.3%,9.39% (active)
C[C@H]1O[C@@H](O[C@H]2[C@@H](O)C[C@H](O[C@H]3[C@@H](O)C[C@H](O[C@H]4CC[C@@]5(C)[C@H](CC[C@@H]6[C@@H]5CC[C@]5(C)[C@@H](C7=CC(=O)OC7)CC[C@]65O)C4)O[C@@H]3C)O[C@@H]2C)C[C@H](O)[C@@H]1O,99.1%,98%,94.5%,73.2%
CC[C@H](Nc1ncnc2[nH]cnc12)c1nc2cccc(F)c2c(=O)n1-c1ccccc1,98%,98.4%,103%,83.5%
N#CC[C@H](C1CCCC1)n1cc(-c2ncnc3[nH]ccc23)cn1,110%,103%,,
CCOc1ccccc1NC(=O)Cn1c(=O)n(Cc2ccccc2)c(=O)c2c(C)c(C(=O)N(C)C)sc21,92.1%,108%,,
Cc1ccc(NC(=O)c2ccc(CN3CCN(C)CC3)cc2)cc1Nc1nccc(-c2cccnc2)n1,95.1%,103%,,
O=C(Nc1cccc(-c2cc3nc(Nc4ccc(N5CCOCC5)cc4)ncc3[nH]2)c1)C1CC1,89.7%,85.2%,,
Cc1cc(OCCN2CCOCC2)nn1-c1ccc2ccccc2c1,105%,103%,,
CN(C)C(=N)N=C(N)N,104%,105%,87%,87.2%
CC[C@H](C)[C@H]1O[C@]2(CC[C@@H]1C)C[C@@H]1C[C@@H](C/C=C(\C)[C@@H](O[C@H]3C[C@H](OC)[C@@H](O[C@H]4C[C@H](OC)[C@@H](O)[C@H](C)O4)[C@H](C)O3)[C@@H](C)/C=C/C=C3\CO[C@@H]4[C@H](O)C(C)=C[C@@H](C(=O)O1)[C@]34O)O2,93.9%,106%,,
O[C@@H](CNC[C@H](O)[C@H]1CCc2cc(F)ccc2O1)[C@@H]1CCc2cc(F)ccc2O1,5.42% (active),12.3% (active),,
CCCCc1oc2ccccc2c1C(=O)c1cc(I)c(OCCN(CC)CC)c(I)c1,101%,104%,78.3%,87.6%
CC(N)CCn1c(Nc2cc(Cl)cc(C(F)(F)F)c2)nc2cnc(NC3CCCC3)nc21 (centres undefined),10.9% (active),17.2% (active),,
CN(C)C(=O)COC(=O)Cc1ccc(OC(=O)c2ccc(NC(=N)N)cc2)cc1,112%,108%,,
C[C@H]1O[C@@H](O[C@H]2[C@@H](O)C[C@H](O[C@H]3[C@@H](O)C[C@H](O[C@H]4CC[C@@]5(C)[C@H](CC[C@@H]6[C@@H]5C[C@@H](O)[C@]5(C)[C@@H](C7=CC(=O)OC7)CC[C@]65O)C4)O[C@@H]3C)O[C@@H]2C)C[C@H](O)[C@@H]1O,99.5%,106%,82.1%,90.8%
COc1ccc(CCNc2nccc(-c3cc(Cl)cc(C(F)(F)F)c3)n2)cc1,87.1%,94.6%,,
O=C(Nc1cccc(-c2n[nH]c3ccc(-c4n[nH]c(C5CCCN5)n4)cc23)c1)C1CC1 (centres undefined),102%,95%,,
CCN(CC)CCOc1ccc(C(O)(Cc2ccc(Cl)cc2)c2ccc(C)cc2)cc1 (centres undefined),7.03% (active),8.2% (active),,
COC(=O)[C@@]1(c2ccc(C)cc2)C[C@H]1CN1CCC(O)(c2ccccc2)CC1,95.2%,97.4%,,

Compound,growth ([1]; 25 µM),growth ([1]; 100 µM),growth ([2]; 25 µM),growth ([2]; 100 µM)
Cc1cc(C)c2cc(C(=O)N[C@@H](C)c3ccccc3)[nH]c2c1,86.1%,87.5%,,
Cn1nc(C(=O)Nc2ccc(F)c(Cl)c2)c2c1-c1ccccc1S(=O)(=O)C2,99.8%,117%,,
COc1cccc2c1C(=O)c1c(O)c3c(c(O)c1C2=O)C[C@@](O)(C(=O)CO)C[C@@H]3O[C@H]1C[C@H](N)[C@H](O)[C@H](C)O1,94.8%,96.3%,,
Cc1cccc(Nc2nccc(-c3cccc(C#N)c3)n2)c1,80.6%,89.8%,84.1%,49.1%
Cc1cccnc1Nc1cn2cc(-c3cccc(OCC(F)(F)F)n3)ccc2n1,96.5%,86.9%,119%,8.06% (active)
O=C1NCN(c2ccccc2)C12CCN(CCCC(c1ccc(F)cc1)c1ccc(F)cc1)CC2,3.66% (active),14.7% (active),7.29% (active),5.27% (active)
COc1ccc2cc1Oc1ccc(cc1)C[C@H]1c3cc(c(OC)cc3CCN1C)Oc1c(OC)c(OC)cc3c1[C@H](C2)N(C)CC3,33.4%,20.6%,3.29% (active),3.62% (active)
C[C@H]1c2cccc(O)c2C(=O)C2=C(O)[C@]3(O)C(O)=C(C(N)=O)C(=O)[C@@H](N(C)C)[C@@H]3[C@@H](O)[C@@H]21,108%,108%,63.1%,91.7%
COC(=O)C1=C(C)NC(C)=C(C(=O)OCCN2CCN(C(c3ccccc3)c3ccccc3)CC2)C1c1cccc([N+](=O)[O-])c1 (centres undefined),94%,99.1%,81.7%,86.7%
Cc1cc(Nc2cc(N)ncn2)c(=O)n2c1C(=O)NC21CCCCC1,111%,107%,85.9%,84.7%
CCCOc1ccc(C(F)(F)F)cc1NC(=O)c1nc2nccc(C)n2n1,91.7%,90%,62%,84.4%
Cc1cc(Nc2cn3cc(-c4cnn(C(F)F)c4)ccc3n2)nc(C)n1,94.1%,83.8%,95.2%,58.6%
C[C@@H](O[C@H]1OCCN(Cc2n[nH]c(O)n2)[C@H]1c1ccc(F)cc1)c1cc(C(F)(F)F)cc(C(F)(F)F)c1,104%,103%,89.8%,5.09% (active)
CN1CCN(c2ccc(C(=O)NCc3cnc(C#N)nc3NCC(C)(C)C)cc2)CC1,102%,18.9% (active),72.9%,3.97% (active)
CCOc1cc(C(C)(C)C)ccc1C1=N[C@@](C)(c2ccc(Cl)cc2)[C@@](C)(c2ccc(Cl)cc2)N1C(=O)N1CCN(CCCS(C)(=O)=O)CC1,99.6%,101%,86.9%,99.8%
CCN1C(=O)N(CCC(C)C)C2(CCN(Cc3cc(O)cc(Cl)c3)CC2)C1=O,91%,92.9%,99.4%,104%
Cc1nn(C2CCS(=O)(=O)C2)c(C)c1C1Nc2ccccc2C(=O)N1Cc1ccc2c(c1)OCO2 (centres undefined),84.3%,93.6%,82.2%,91.4%
Cn1cnc2c(F)c(Nc3ccc(Br)cc3Cl)c(C(=O)NOCCO)cc21,96.9%,103%,110%,86.3%
C=CCNc1nc(NCC=C)nc(N2CCN(C(c3ccc(F)cc3)c3ccc(F)cc3)CC2)n1,105%,91.3%,91.8%,83.9%
CCOc1ccc(C=C2NCCc3cc(OCC)c(OCC)cc32)cc1OCC,112%,106%,73.2%,48%
COc1cc(NC(=O)Nc2cccc(CNC(=O)O[C@H]3CCOC3)c2)ccc1-c1cnco1,100%,102%,100%,81.8%
CCN(CCO)CCCC(C)Nc1ccnc2cc(Cl)ccc12 (centres undefined),109%,105%,85.1%,78.2%
CC(C)c1nc(CN(C)C(=O)N[C@H](C(=O)N[C@@H](Cc2ccccc2)C[C@H](O)[C@H](Cc2ccccc2)NC(=O)OCc2cncs2)C(C)C)cs1,101%,104%,74.1%,82.2%
CS(=O)(=O)N1CCC(NC(=O)c2cc3ccc(C(F)(F)F)cc3[nH]2)CC1,90.8%,84.8%,101%,109%
